Test results from the supplement of paper PMC6555819.

Tests used:
Assay in all cases: PBM binding z-score (relative to random genomic background probes); higher = stronger binding; sequences stand for … in GC…GCGATTGACAGCGTAGAATGAAGG
[1] = test system: FXR:RXRa (NR concentration 270 nM, RXRa partner concentration 90 nM)
Summary of the method: (§1)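 Each nuclear receptor dimer, without ligand, was incubated for 1 h on custom Agilent 4×180K protein-binding microarrays. Binding was detected with antibodies against each partner (one per run), and scanned fluorescence was regression-normalized. The binding z-scores are referenced to random human genomic background probes.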

[2] = test system: LXRa:RXRa (NR concentration 270 nM, RXRa partner concentration 90 nM)
Summary of the method: as §1

[3] = test system: LXRa homodimer (NR concentration 270 nM)
Summary of the method: as §1

[4] = test system: LXRb:RXRa (NR concentration 270 nM, RXRa partner concentration 90 nM)
Summary of the method: as §1

[5] = test system: LXRb homodimer (NR concentration 270 nM)
Summary of the method: as §1

[6] = test system: PPARa:RXRa (NR concentration 270 nM, RXRa partner concentration 90 nM)
Summary of the method: as §1

[7] = test system: PPARg:RXRa (NR concentration 180 nM, RXRa partner concentration 90 nM)
Summary of the method: as §1

[8] = test system: PPARg:RXRa 270nM:90nM, anti-RXR (NR concentration 270 nM, RXRa partner concentration 90 nM)
Summary of the method: as §1

[9] = test system: PPARg:RXRa 30nM:10nM, anti-RXR (NR concentration 30 nM, RXRa partner concentration 10 nM)
Summary of the method: as §1

[10] = test system: PPARg:RXRa 90nM:30nM, anti-RXR (NR concentration 90 nM, RXRa partner concentration 30 nM)
Summary of the method: as §1

[11] = test system: PPARg:RXRa DBDmut IVT, anti-RXR (DBD mutation: RXRa K156A/R161A, NR concentration 270 nM, RXRa partner concentration 90 nM)
Summary of the method: as §1

[12] = test system: PPARg:RXRa IVT, anti-PPARg (NR concentration 270 nM, RXRa partner concentration 90 nM)
Summary of the method: as §1

[13] = test system: PPARg DBDmut:RXRa IVT, anti-PPARg (DBD mutation: PPARg1 K132A/R137A, NR concentration 270 nM, RXRa partner concentration 90 nM)
Summary of the method: as §1

[14] = test system: PPARg DBDmut IVT, anti-PPARg (DBD mutation: PPARg1 K132A/R137A, NR concentration 270 nM)
Summary of the method: as §1

[15] = test system: PPARg homodimer (NR concentration 180 nM)
Summary of the method: as §1

[16] = test system: PXR:RXRa (NR concentration 270 nM, RXRa partner concentration 90 nM)
Summary of the method: as §1

[17] = test system: PXR homodimer (NR concentration 270 nM)
Summary of the method: as §1

[18] = test system: RARa:RXR (NR concentration 270 nM, RXRa partner concentration 90 nM)
Summary of the method: as §1

[19] = test system: RARa homodimer (NR concentration 270 nM)
Summary of the method: as §1

[20] = test system: RARb:RXRa (NR concentration 270 nM, RXRa partner concentration 90 nM)
Summary of the method: as §1

| Sequence | PBM binding z-score [1] | PBM binding z-score [2] | PBM binding z-score [3] | PBM binding z-score [4] | PBM binding z-score [5] | PBM binding z-score [6] | PBM binding z-score [7] | PBM binding z-score [8] | PBM binding z-score [9] | PBM binding z-score [10] | PBM binding z-score [11] | PBM binding z-score [12] | PBM binding z-score [13] | PBM binding z-score [14] | PBM binding z-score [15] | PBM binding z-score [16] | PBM binding z-score [17] | PBM binding z-score [18] | PBM binding z-score [19] | PBM binding z-score [20] |
| --- | --- | --- | --- | --- | --- | --- | --- | --- | --- | --- | --- | --- | --- | --- | --- | --- | --- | --- | --- | --- |
| TAGCCTAGGTCAGAGCGGGCCAGTATACGCTATA | 1.24 | 0.815 | -0.692 | 0.501 | -1.17 | 1.42 | 0.573 | 0.718 | -0.359 | 0.201 | 0.635 | 1.65 | -0.73 | -0.204 | 0.133 | 0.376 | -0.362 | 0.867 | -1.12 | 2.85 |
| CAAACTACGTCACAGAGGTCAAAGTCCGTGCGTA | 4.81 | 5.44 | 5.72 | 5.02 | 1.87 | 5.12 | 3.52 | 4.59 | 1.9 | 3.91 | 0.625 | 2.48 | 1.33 | 0.372 | 2.66 | 5.74 | 2.1 | 5.74 | 1.25 | 3.98 |
| TCTGCAAGGTCAACGATGGTCAGCTAATCTGCTA | 6.64 | 5.29 | 0.751 | 4.06 | 0.582 | 5.41 | 4.78 | 4.95 | 2.86 | 4.09 | 3.02 | 3.91 | -0.02 | -0.552 | 2.84 | 4.57 | 0.31 | 4.65 | 0.319 | 5.27 |
| ATCGAAAGGTCGCGGTGAGTATAGAGAAAGGGAA | 6 | 4.14 | 0.362 | 3.7 | 0.371 | 5.23 | 4.84 | 4.74 | 1.65 | 3.31 | 0.748 | 2.76 | 0.634 | 0.427 | 1.87 | 3.21 | 0.401 | 3.63 | 0.883 | 4.66 |
| GCGACTGGGGCAAAGGAGGTTACCATAAGGTTGG | 1.77 | 1.09 | -0.0421 | 0.882 | -0.261 | 2.06 | 3.15 | 3.93 | 1.89 | 3.87 | 4.69 | 3.76 | -0.0461 | -0.579 | 1.05 | 1.54 | -0.167 | 1.41 | -0.0952 | 1.26 |
| ATTCAAAGTTCACTAGGTAACGTAAGATTCAGCT | 4.73 | 5.45 | 4.42 | 3.08 | 1.71 | 4.44 | 5.64 | 5.28 | 2.03 | 4.25 | 2.64 | 4.4 | 1.68 | 2.19 | 2.66 | 3.71 | 3.03 | 2.9 | 2.06 | 4.61 |
| CCTCCTGGGCCATCAGGTCATTGATATCAACGTT | 1.24 | 0.991 | 0.788 | 1.31 | 0.0311 | 1.73 | 0.38 | 1.29 | -0.255 | 0.67 | 0.202 | 1.81 | -1.18 | -0.736 | 0.643 | 1.34 | 0.852 | 2.16 | -0.969 | 1.99 |
